# According to PubChem BioAssay:
# Active and inactive are the calls of the source. Unless noted, no rule for the calls is given here.
# Assays:
# [1] = tested on: Wnt5a (protein binding on small-molecule microarray); assay: small molecules binding Wnt5a protein – biophysical, small-molecule microarray, 635/667 nm fluorescence, primary screen (AID 1142); details: 635 nm fluorescence, higher = more signal;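 also: fluorescence read at 667 nm with signal to noise per printed feature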
# [2] = ATP-based viability of Huh7 replicon cells – cell-based, CellTiter-Glo luminescence, basal, 48 h, cytotoxicity control for HCV replication inhibitor project, primary screen (AID 1143); details: higher = more signal, called active from +8 up or from −8 down;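 also: Huh7 hepatoma cells carrying a hepatitis C replication reporter with no stimulus; test concentration not given here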
# [3] = Pseudomonas biofilm growth suppression – PAO1 strain, BacTiter-Glo luminescence, LB-PBS, primary screen (AID 1144); details: P. aeruginosa PAO1 biofilm, 12 h, higher = more signal
# [4] = basal CRE-LacZ reporter activity in PC12 – cell-based, unstimulated, primary screen (AID 1145); details: no forskolin, luminescence, 4.5 h, higher = more signal, called active from +8 up or from −8 down
# [5] = forskolin-driven CRE-LacZ activity in PC12 – cell-based, CRE-LacZ reporter, forskolin-stimulated, primary screen (AID 1146); details: luminescence, 4.5 h, higher = more signal, called active from +8 up or from −8 down;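 also: PC12 cells with 6xCRE LacZ reporter stimulated by forskolin 10 µM; beta-galactosidase reporter signal reflecting CREB driven transcription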
# [6] = biological target: Streptavidin (Streptomyces avidinii) (UniProt P22629); assay: compounds binding control protein streptavidin – biophysical, small-molecule microarray, 635/667 nm fluorescence, artefact control for SMM compound annotation, primary screen (AID 1147); details: higher = more signal;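 also: signal reflects streptavidin binding to arrayed compounds as a control protein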
# Sequence of Streptavidin (Streptomyces avidinii) (P22629 whole entry, looked up): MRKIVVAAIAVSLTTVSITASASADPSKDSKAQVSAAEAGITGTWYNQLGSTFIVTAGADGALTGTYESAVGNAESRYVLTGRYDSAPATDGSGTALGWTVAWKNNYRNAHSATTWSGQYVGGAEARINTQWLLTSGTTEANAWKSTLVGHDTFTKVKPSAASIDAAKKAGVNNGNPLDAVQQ
# [7] = probe aInhba binding on compound microarray – biochemical, small-molecule microarray, 635/667 nm fluorescence, primary screen (AID 1148); details: higher = more signal;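 also: score merges 667nm spot fluorescence with signal-to-noise for antibody binding to printed compounds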
# Torsin-1A (Homo sapiens) [8] = biological target: Torsin-1A (Homo sapiens) (UniProt O14656); assay: TOR1A wild-type binding on microarray – cell lysate, small-molecule microarray, lysate, 635/667 nm, primary screen (AID 1149); details: COS7 hTOR1A-WT lysate, 635 nm fluorescence, higher = more signal
# Sequence of Torsin-1A (Homo sapiens) (O14656 whole entry, looked up): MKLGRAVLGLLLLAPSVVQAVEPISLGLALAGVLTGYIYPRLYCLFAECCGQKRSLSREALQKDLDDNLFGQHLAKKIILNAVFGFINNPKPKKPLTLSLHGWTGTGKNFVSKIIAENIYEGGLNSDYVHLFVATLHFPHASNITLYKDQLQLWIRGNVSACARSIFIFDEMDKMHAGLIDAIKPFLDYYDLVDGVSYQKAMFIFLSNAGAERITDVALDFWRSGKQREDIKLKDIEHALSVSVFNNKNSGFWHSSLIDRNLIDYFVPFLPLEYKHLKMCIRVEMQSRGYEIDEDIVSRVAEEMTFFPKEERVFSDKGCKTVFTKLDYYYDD
# Torsin-1A (Homo sapiens) [9] = biological target: Torsin-1A (Homo sapiens) (UniProt O14656); assay: torsin A mutant lysate binding on microarrays – cell lysate, small-molecule microarray, COS7 lysate, 635/667 nm fluorescence, primary screen (AID 1150); details: COS7 hTOR1A mutant lysate, 635 nm fluorescence, higher = more signal;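 also: score pools 667 nm emission and signal to noise measuring lysate protein binding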
# [10] = tested on: Sonic hedgehog protein (Shh); assay: Sonic hedgehog microarray binding compounds – biochemical, small-molecule microarray, 635/667 nm fluorescence, primary screen (AID 1151); details: 635 nm fluorescence, higher = more signal;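 also: Shh protein binding to compounds spotted on small-molecule microarray slides; score combines spot fluorescence intensity with signal-to-noise across triplicate slides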
Compound,composite z-score [1],z-score [2],z-score [3],z-score [4],z-score [5],composite z-score [6],composite z-score [7],composite z-score (Torsin-1A (Homo sapiens) [8]),composite z-score (Torsin-1A (Homo sapiens) [9]),composite z-score [10]
CCCCCN1CC=CC23O[C@@H]4/C=C\CCC(C)OC(=O)C4[C@H]2C(=O)N(C(CO)C(C)C)[C@@H]3C1=O (stereo not given in full),-0.236,0.209 (inactive),-1.34 (inactive),-1.58 (inactive),-0.601 (inactive),-0.282,-0.101,-1.36,-0.303,0.866
CCCCCCc1nc(Cc2cc(OC)c(OC)c(OC)c2)cc2c1[Si](C(C)C)(C(C)C)OC2,0.03,-5.33 (inactive),-0.012 (inactive),0.498 (inactive),-0.419 (inactive),0.0761,0.0973,0.108,-0.282,0.724
Cc1ccc(S[C@]2(C(=O)NCC(F)(F)F)CC(=O)N(Cc3cc(C(F)(F)F)cc(C(F)(F)F)c3)[C@@H]2c2ccc(CO)cc2I)cc1,-0.676,-3.02 (inactive),-1.29 (inactive),-0.529 (inactive),0.423 (inactive),-0.978,-0.153,-0.877,-0.902,-0.58
COc1cc(NN2C(C(O)c3ccc(N(C)C)cc3)C=CC3C(=O)N(c4ccccc4)C(=O)C32)cc(OC)c1OC (stereo not given),0.0759,-2.89 (inactive),-0.414 (inactive),-0.136 (inactive),-0.259 (inactive),0.535,0.242,-0.223,0.419,-0.254
Cn1cccc1C(O)C1C=CC2C(=O)N(c3ccccc3)C(=O)C2N1Nc1ccccc1 (stereo not given),0.402,0.525 (inactive),-0.758 (inactive),-0.525 (inactive),-0.0981 (inactive),1.77,0.153,0.478,0.726,0.379
O=C(c1ccccc1)N1C(=O)[C@]2(Cc3ccccc31)N=C(c1ccc(OCCCO)cc1)O[C@@H]2c1ccccc1,1.09,-5.16 (inactive),-0.378 (inactive),2.67 (inactive),2.1 (inactive),0.431,-0.0361,0.357,0.562,2.09
Cc1ccc(N2C(=O)c3ccccc3[C@@H](C(=O)NCCCN(C)C)[C@@H]2c2ccc(CO)cc2)nc1,-0.198,0.492 (inactive),0.252 (inactive),0.208 (inactive),-1.35 (inactive),0.0893,-0.477,0.276,0.011,0.0381
[N-]=[N+]=Nc1ccccc1[C@H]1OC(c2ccc(OCCCO)cc2)=N[C@@]1(Cc1ccccc1)C(=O)NCCN1CCOCC1,1.47,-3.37 (inactive),-0.395 (inactive),-0.697 (inactive),-1.62 (inactive),1.32,0.936,0.596,0.0723,1.44
C[C@@H]1NC(=O)[C@@H](Cc2ccccc2)NC(=O)[C@@]23C(=O)N[C@@H](Cc4ccccc4)C2[C@H](C)[C@@]2(C)O[C@H]2C3/C=C/C/C=C\CNC1=O (stereo not given in full),-0.186,0.15 (inactive),0.111 (inactive),3.57 (inactive),0.272 (inactive),-0.963,-0.187,0.406,0.32,1.45
O=C1C2C=CC(C(O)C3CC=CCC3)N(Nc3ccccc3)C2C(=O)N1c1ccccc1 (stereo not given),-0.0727,-2.74 (inactive),-0.879 (inactive),0.426 (inactive),0.305 (inactive),0.801,0.292,-0.235,0.687,-0.143
C=CCOC(=O)[C@@]1(Cc2ccccc2)C[C@H]2CO[C@H](c3ccc(OC)cc3)N2C1=O,-0.0728,-1.08 (inactive),0.572 (inactive),2.72 (inactive),0.892 (inactive),0.911,-0.0719,0.91,0.456,0.235
COc1cc2c(cc1O)C=[N+](Cc1sc3ccccc3c1Cl)CC2,-0.245,-2.33 (inactive),0.206 (inactive),-0.348 (inactive),0.982 (inactive),0.0042,-0.0308,0.166,0.276,0.66
COc1ccc([Si](C)(C)[C@@H]2[C@@H](CCO)O[C@]3(C(=O)N(Cc4ccccc4)c4ccc(NC(=O)[C@H](C)O)cc43)[C@H]2C)cc1,0.514,-7.95 (inactive),-1.07 (inactive),12.2 (active),-0.161 (inactive),0.753,0.108,1.05,0.854,1.95
C[N+](C)(C)CCCCCCNC(=O)[C@@H]1C[C@@H]2C(=O)N3CCC[C@H]3C(=O)N2[C@@H]1c1ccc(O)cc1,0.311,0.143 (inactive),-0.573 (inactive),-0.663 (inactive),-0.62 (inactive),-0.31,-0.0762,1.25,1.15,2.12
COc1ccc([Si](C)(C)[C@H]2[C@H](CC(=O)N3Cc4ccccc4C[C@H]3CO)O[C@@]3(C(=O)N(Cc4ccc(N5CCOC5=O)cc4)c4ccccc43)[C@@H]2C)cc1,-0.0993,-3.64 (inactive),-0.3 (inactive),1.38 (inactive),-1.01 (inactive),-0.0564,-0.176,0.787,0.438,2.05
[N-]=[N+]=Nc1ccccc1[C@@H]1OC(c2ccc(OCCCO)cc2)=N[C@]1(Cc1ccccc1)C(=O)N1CCCCC1,0.906,-4.4 (inactive),0.316 (inactive),0.241 (inactive),-0.894 (inactive),1.38,0.134,0.551,1.37,1.15

Compound,composite z-score [1],z-score [2],z-score [3],z-score [4],z-score [5],composite z-score [6],composite z-score [7],composite z-score (Torsin-1A (Homo sapiens) [8]),composite z-score (Torsin-1A (Homo sapiens) [9]),composite z-score [10]
CCN(CC)c1ccc(N2CC=CC34O[C@@H]5/C=C\CCCOC(=O)C5[C@H]3C(=O)N(C(C)CO)[C@@H]4C2=O)cc1 (stereo not given in full),-0.367,0.307 (inactive),-1.6 (inactive),1.01 (inactive),-0.695 (inactive),-0.245,-0.0986,-0.428,-0.539,1.19
CC(C)[Si]1(C(C)C)OCc2cc(-c3ccc(-c4ccc(Cl)c(Cl)c4)o3)nc(-c3ccccc3)c21,-0.345,-0.243 (inactive),-0.543 (inactive),0.484 (inactive),-0.272 (inactive),-0.832,-0.295,-0.193,-1.15,-0.128
CCOC(=O)C[C@H]1[C@H](OC(=O)c2ccc(-c3ccccc3)cc2)[C@@H](NC(=O)CC(C)C)c2cc(OCCCO)ccc2N1C(=O)c1ccc2ccccc2n1,-0.0361,-0.0042 (inactive),-0.453 (inactive),1.04 (inactive),-0.428 (inactive),1.31,-0.0259,0.0908,0.31,0.637
COc1cc2c(cc1O)C(c1ccc(CN3CCCC3)cc1)N(Cc1cc3c(cc1Br)OCO3)CC2 (stereo not given),-0.116,-3.59 (inactive),-0.587 (inactive),0.389 (inactive),-0.0519 (inactive),0.881,-0.128,-0.231,0.513,-1.01
COc1cc2c(cc1O)C(C1CC1)N(Cc1cccc(OC(F)(F)F)c1)CC2 (stereo not given),0.0616,-3.88 (inactive),0.73 (inactive),-0.581 (inactive),0.0388 (inactive),-0.41,-0.285,-0.0876,0.315,0.908
CCOC(=O)C[C@H]1[C@H](OC(=O)Cc2ccc3c(c2)OCO3)[C@@H](NC(=O)c2ccc3ccccc3n2)c2cc(OCCCO)ccc2N1C(=O)c1ccc2ccccc2n1,0.593,-1.23 (inactive),-1.4 (inactive),6.51 (inactive),-1.03 (inactive),0.363,-0.128,0.451,0.339,0.301
CCCCC[C@H]1OC[C@@]23C=C(Br)[C@@H](CC12)[C@@]1(CO1)C3=O (stereo not given in full),-0.233,-0.473 (inactive),0.931 (inactive),0.495 (inactive),0.289 (inactive),-0.619,-0.128,-0.695,-0.424,0.647
CC(=O)NCCCC[C@@H]1NC(=O)[C@@H]2C[C@H](C(=O)NCCCCCN)[C@H](c3cccc(OCCO)c3)N2C1=O,0.698,-0.804 (inactive),-1.02 (inactive),-1.34 (inactive),-0.892 (inactive),1.37,-0.19,0.738,-0.0879,1.66
COC(=O)[C@]1(CCS(=O)(=O)c2ccccc2)N=C(c2ccc(OCCCO)cc2)O[C@@H]1c1ccccc1N=[N+]=[N-],1.21,-3.71 (inactive),-0.731 (inactive),2.42 (inactive),-0.889 (inactive),1.39,0.438,0.588,0.453,2.09
O=C(NCCN1CCOCC1)[C@@H]1c2ccccc2C(=O)N(C2Cc3ccccc3C2)[C@H]1c1ccc(CO)cc1,-0.136,-1.59 (inactive),-0.264 (inactive),0.118 (inactive),-1.42 (inactive),-0.456,-0.0509,1.3,0.966,0.105
CCCC=C(CCC)[C@@H](NC(=O)C(C)(C)C)c1ccc(C(=O)OC)cc1,0.0146,-2.97 (inactive),-0.168 (inactive),-0.379 (inactive),-0.744 (inactive),1.69,0.127,-0.0649,0.123,-0.824
O=C1N(Cc2ccccc2)c2ccccc2C[C@]12N=C(c1ccc(OCCCO)cc1)O[C@@H]2c1ccccc1,0.0361,-4.72 (inactive),-0.126 (inactive),1.75 (inactive),-1.08 (inactive),0.0469,-0.0221,-0.569,0.812,0.837
CC(C)NC(=O)[C@@]1(c2ccc([N+](=O)[O-])cc2)CC(=O)N(C2CCCCC2)[C@@H]1c1ccc(CO)cc1,0.34,-2.26 (inactive),-0.177 (inactive),1.09 (inactive),-0.0351 (inactive),0.119,-0.12,0.574,0.5,1.68
CC(=O)N1CC2(CC2)CC1c1ccccc1 (stereo not given),0.898,-0.283 (inactive),0.108 (inactive),0.397 (inactive),-0.366 (inactive),0.547,0.507,0.192,0.421,-0.515
Cc1ccc(S[C@]2(C(=O)O)CC(=O)N(C3CCCCC3)[C@@H]2c2ccc(CO)cc2I)cc1,0.0473,-0.541 (inactive),-0.64 (inactive),-0.269 (inactive),2.76 (inactive),1.43,0.239,0.222,0.919,-0.342
